Assay outcomes deposited in PubChem BioAssay by National Center for Advancing Translational Sciences (NCATS).
DT40 TDP1 CPT = qHTS for Inhibitors of human tyrosyl-DNA phosphodiesterase 1 (TDP1): qHTS in cells in presence of CPT; AID 686979, 2013; chicken DT40 Tdp1-/-;hTDP1 cells + 20 nM CPT, ATP luminescence, 48 h; Potency, µM (top dose mostly 46.2 µM), usual class: inhibitors; actives 12% (n = 420,000); also: nearly all actives have a fitted effect of over 55% in size
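Cell growth measured by CellTiter-Glo luminescence after a minimum 48 h, 37 C compound exposure with 20 nM CPT in Tdp1-knockout DT40 cells stably expressing hTDP1, seeded 400/well; qHTS titration format.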
TDP1 cell noCPT = qHTS for Inhibitors of human tyrosyl-DNA phosphodiesterase 1 (TDP1): qHTS in cells in absence of CPT; Potency, µM (highest dose often 46.2 µM), usual class: inhibitors; DT40 Tdp1-/- hTDP1 cells, no CPT, ATP luminescence, 48 h; actives 15% (n = 420,000); AID 686978, 2013; also: nearly all actives have a fitted effect of over 55% in size
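Luminescent ATP content (CellTiter-Glo) served as the growth readout. Knockout chicken DT40 cells expressing human TDP1 were exposed to compounds without camptothecin for a minimum 48 hr at 37 °C.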
HT1080NT lethal = qHTS for induction of synthetic lethality in tumor cells producing 2HG: qHTS for the HT-1080-NT fibrosarcoma cell line; HT-1080-NT fibrosarcoma viability, CellTiter-Glo ATP luminescence, 48 h; Potency, µM (doses to about 46.1 µM), hits mostly cytotoxic; actives 1.6% (n = 360,000);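 also: NT is the 2HG producing partner of a matched IDH1 knockdown line; nearly all actives have a fitted effect of over 55% in size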
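Fibrosarcoma NT cells, 750 per well in 5% FBS RPMI, were exposed to compound for 48 hours. Viability: CellTiter-Glo luminescence.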
HT1080 IDH1KD tx = qHTS for induction of synthetic lethality in tumor cells producing 2HG: qHTS for the HT-1080-IDH1KD cell line. Potency, µM (top dose mostly 46.1 µM), hits mostly cytotoxic. actives 2% (n = 360,000). HT-1080 IDH1 knockdown viability, ATP luminescence, 48 h
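After a 2 h attachment period, IDH1KD HT-1080 cells took pin-transferred compound for 48 h at 37 °C; ATP-based luminescence after 10 min room-temperature reagent incubation reported viability.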
IL-1B inflam inh = qHTS for Inhibitors of Inflammasome Signaling: IL-1-beta AlphaLISA Primary Screen; THP-1 LPS/ATP IL-1B secretion, AlphaLISA, 16 h; active compounds read low; activity change, % at 57.5 µM; actives 4.7% (n = 360,000); in the data active = activity change below about -50%; inconclusive = mostly about -30% to -49%
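Secreted IL-1B measured by AlphaLISA bead assay after 16 h compound exposure of THP-1 cells; compounds (final up to 57.5 uM) added 1 h before LPS (250 ng/mL) and ATP (1.25 mM) stimulation; lower signal means less secretion.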
Of the large screens only hits and unclear results are named; the others gave an inactive call. Shown are actives, neighbours in structure and some others; about 19% of the full set was active somewhere. Unless noted, calls follow the shape of the dose curve; as a rule, active = well fitted curve in the direction sought with a large enough effect; inconclusive = small, poorly fitted or top-dose-only effect, or another doubt; inactive = no such curve, though single readings can be large; an effect the other way counts as inactive or inconclusive.

CCOc1nc(N=C(N)N)nc2c(C)cccc12	DT40 TDP1 CPT 16µM, TDP1 cell noCPT 23µM
COc1cccc(-n2c(SC)nnc2C2CCN(Cc3cccc(OC)c3O)CC2)c1	TDP1 cell noCPT inconclusive (no result: HT1080NT lethal, HT1080 IDH1KD tx, IL-1B inflam inh)
COc1ccc(OC)c(NC(=O)C2CCCN(S(=O)(=O)c3cccc4nonc34)C2)c1 (configuration not stated)	none
CCn1c(-c2ccccc2F)nc2cc(NC(C)=O)cc(C(=O)NCc3ncc(C)[nH]3)c21	none (no result: HT1080NT lethal, HT1080 IDH1KD tx, IL-1B inflam inh)
COC(=O)[C@@]12C[C@@H](CC(=O)NCc3cccc(C(F)(F)F)c3)C(=O)N(Cc3cccc4ccccc34)C1=CCC(C)(C)C2	DT40 TDP1 CPT 16.4µM, TDP1 cell noCPT 16.4µM, HT1080NT lethal inconclusive, HT1080 IDH1KD tx inconclusive
Cc1ccccc1Nc1c(C)c(C)nc2ncnn12	DT40 TDP1 CPT 16µM, TDP1 cell noCPT 21µM
COc1ccc(C(=O)Oc2cc(C)[nH]c(=O)c2[N+](=O)[O-])c(OC)c1	none
CNC(=O)c1sc(N2N=C3/C(=C/c4ccccc4)CCCC3C2c2ccccc2)nc1C (configuration not stated)	DT40 TDP1 CPT inconclusive, TDP1 cell noCPT 13µM, HT1080 IDH1KD tx inconclusive
COc1ccc2nc(NC(=O)C3CCCN(S(=O)(=O)c4cccc5nsnc45)C3)sc2c1 (configuration not stated)	DT40 TDP1 CPT inconclusive, TDP1 cell noCPT 16µM, IL-1B inflam inh inconclusive
CCN(CC(=O)Nc1c(F)cccc1F)C(=O)COc1ccc2c(C)cc(=O)oc2c1	none
COC1=CC(=O)c2c(ccc3ncnc(N)c23)C1=O	DT40 TDP1 CPT 0.21µM, TDP1 cell noCPT 0.29µM, HT1080NT lethal 4.1µM, HT1080 IDH1KD tx 2.9µM, IL-1B inflam inh -112
C[C@@H]1CN([C@H](C)CO)C(=O)CCCn2nncc2CO[C@H]1CN(C)C(=O)OCc1ccccc1	HT1080NT lethal inconclusive
CCC(C)NCC(=O)Nc1ccc(-c2nc3cc(NC(=O)CNC(C)CC)ccc3o2)cc1 (configuration not stated)	DT40 TDP1 CPT 6.5µM, TDP1 cell noCPT 7.3µM
CCOCCCn1c(SCC(=O)Nc2ccc(NC(C)=O)cc2)nc2ccccc2c1=O	none
CCOC(=O)c1c(NC(=O)CSc2nnc3c(n2)[nH]c2ccccc23)sc2c1CCN(C)C2	DT40 TDP1 CPT inconclusive, TDP1 cell noCPT inconclusive
CC(Cc1cccnc1)NC(=O)c1cc(COc2ccc(F)cc2Cl)on1 (configuration not stated)	DT40 TDP1 CPT 20.6µM, TDP1 cell noCPT 23.1µM
CCSc1nc2c(c(=O)[nH]c(=O)n2C)n1Cc1ccc(Cl)cc1	DT40 TDP1 CPT inconclusive, TDP1 cell noCPT inconclusive
Cc1ccc(Oc2ccc(NS(=O)(=O)c3cccc(C(=O)O)c3)cc2)cc1	TDP1 cell noCPT 7.3µM
CC(=O)c1ccc(OCC(=O)OCC(=O)NCc2ccco2)cc1	none
Cc1ccc(C)c(N2CCN(C(=O)c3ccc4nc(-c5ccco5)c(-c5ccco5)nc4c3)CC2)c1	DT40 TDP1 CPT inconclusive, TDP1 cell noCPT 23.1µM, HT1080NT lethal inconclusive, HT1080 IDH1KD tx inconclusive, IL-1B inflam inh inconclusive
CC1CCCN(CC(O)CN2CCN(CC(O)CN3CCCC(C)C3)C(C)C2)C1 (configuration not stated)	none
Cc1ccc(NS(=O)(=O)c2cccc3cccnc23)c(Cl)c1	TDP1 cell noCPT inconclusive
O=C(CN1C(=O)NC(CCc2ccccc2)C1=O)N1CCCCCC1 (configuration not stated)	none
Cc1nc(-n2nnc3cc(C)c(C)cc32)c2c3c(sc2n1)CCCC3	DT40 TDP1 CPT inconclusive
Oc1ccc(CCC2CCCCN2Cc2nc(C3CC3)no2)cc1 (configuration not stated)	TDP1 cell noCPT inconclusive, HT1080NT lethal inconclusive
COc1cc(NC(=O)c2ccc(-c3cccc(F)c3)o2)ccc1NC(=O)c1ccccc1Cl	DT40 TDP1 CPT 18µM, TDP1 cell noCPT 18µM
CCn1cc(CNC(=O)c2cc(COc3ccc(F)cc3Cl)on2)cn1	DT40 TDP1 CPT 20.6µM, TDP1 cell noCPT 5.8µM, HT1080NT lethal inconclusive
CCc1ccc(C(=O)Cn2ncc(Cl)c(Cl)c2=O)cc1	DT40 TDP1 CPT 3.66µM, TDP1 cell noCPT 2.91µM, HT1080NT lethal 14.6µM, HT1080 IDH1KD tx inconclusive, IL-1B inflam inh -115.6
COc1ccccc1N1CCN(c2nc(C)cc(C)c2C#N)CC1	none
CCCN(CCC)CCCNC(=O)c1nn(-c2cccc(OC)c2)c(=O)c2ccccc12	DT40 TDP1 CPT inconclusive
COc1ccccc1NC(=O)CSCc1cc(=O)n2ccsc2n1	none
Cc1ccccc1N1CCN(c2ncnc3c2cnn3Cc2ccc(Cl)cc2)CC1	DT40 TDP1 CPT 13µM, TDP1 cell noCPT 13µM, IL-1B inflam inh inconclusive
COc1cccc(CNC(=O)CCCn2nc(C)c3sc4ccccc4c3c2=O)c1	DT40 TDP1 CPT 16µM, TDP1 cell noCPT inconclusive (no result: HT1080NT lethal, HT1080 IDH1KD tx, IL-1B inflam inh)
COc1cc(NC(=O)CSc2ncc3c(n2)-c2ccc(Cl)cc2N(Cc2ccccc2)S3(=O)=O)cc(OC)c1	none (no result: HT1080NT lethal, HT1080 IDH1KD tx, IL-1B inflam inh)
Cc1cc(/C=C2\SC(=O)N(C)C2=O)c(C)n1-c1ccc(S(N)(=O)=O)cc1	DT40 TDP1 CPT 18µM, TDP1 cell noCPT 9.2µM
COc1ccc(-c2nc(CSc3nc4ncccc4[nH]3)c(C)o2)cc1OC	DT40 TDP1 CPT inconclusive, TDP1 cell noCPT 21µM (no result: HT1080NT lethal, HT1080 IDH1KD tx, IL-1B inflam inh)
CCc1cc2c(NCc3ccccc3)nc(C)nc2s1	DT40 TDP1 CPT 16.4µM, TDP1 cell noCPT 8.2µM
O=C(NCc1ccccc1)c1ccc(CS(=O)Cc2cccc(Cl)c2)o1 (configuration not stated)	DT40 TDP1 CPT inconclusive, TDP1 cell noCPT inconclusive
N#Cc1cccc(NC(=O)C2CCN(S(=O)(=O)c3ccc4[nH]c(=O)ccc4c3)CC2)c1	none (no result: HT1080NT lethal, HT1080 IDH1KD tx, IL-1B inflam inh)
CNc1n[nH]c(=S)s1	none
O=C(NCCN1CCOCC1)c1ccc2c(c1)N(Cc1ccc(F)cc1)C(=O)c1ccccc1S2(=O)=O	none
CCCc1nc2ccc(Cl)cn2c1Cc1ccc(C)cc1	DT40 TDP1 CPT 23.1µM, TDP1 cell noCPT 23.1µM, HT1080 IDH1KD tx inconclusive
